23 compounds from PubChem BioAssay (EPA / NIEHS) can be followed below.

Read-out in experiment [1]: Vascular endothelial growth factor receptor 2 (Homo sapiens) (UniProt P35968)
In words: BSK_4H_VEGFRII: BioMAP Diversity Plus: 4H Assay for Vascular endothelial growth factor receptor 2 (VEGFR2) Biomarker Activity (AID 2283031).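 For AC50: cell-surface VEGFR2 protein level quantified by ELISA.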 The settings on record: primary human endothelial cells (HUVEC); actives raise or lower the signal. The gist of the method:
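ELISA read-out of VEGFRII in primary human umbilical vein endothelium, taken 24 h after chemical treatment. Responses are expressed relative to DMSO, with bidirectional fitting.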

Read-out in experiment [2]: Human Leukocyte Antigen - DR isotype (HLADR), HLA-DRA (gene 3122)
Nature of the experiment: BSK_BE3C_HLADR: BioMAP Diversity Plus: BE3C Assay for Human Leukocyte Antigen - DR isotype (HLADR) Biomarker Activity (AID 2283032). As to conditions: primary human bronchial epithelial cells; actives raise or lower the signal. The gist of the method:
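Primary human bronchial epithelial cells (BE3C); 24 h chemical exposure; HLA-DR by ELISA; bidirectional curve fit vs DMSO baseline.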

Read-out in experiment [3]: Vascular cell adhesion molecule 1 (VCAM1), VCAM1 (gene 7412)
Nature of the experiment: BSK_4H_VCAM1: BioMAP Diversity Plus: 4H Assay for Vascular cell adhesion molecule 1 (VCAM1) Biomarker Activity (AID 2283033).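 For outcome: cell-surface VCAM-1 protein measured by ELISA.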 The settings on record: primary human endothelial cells (HUVEC); actives raise or lower the signal. The gist of the method:
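HUVEC, 24 h post-dose; VCAM-1 by ELISA. Bidirectional curve fit vs DMSO baseline. Parallel SRB total-protein stain (0.1% SRB after 10% TCA fixation, 560 nm) for cytotoxicity.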

Read-out in experiment [4]: Interferon-gamma inducible Protein 10 (IP10), CXCL10 (gene 3627)
In words: BSK_BE3C_IP10: BioMAP Diversity Plus: BE3C Assay for Interferon-gamma inducible Protein 10 (IP10) Biomarker Activity (AID 2283034). The settings on record: primary human bronchial epithelial cells; actives raise or lower the signal. A digest of the protocol:
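ELISA readout of IP-10 in BE3C system: primary human bronchial epithelial cells, 24 h post-dosing; bidirectional curve fit vs DMSO baseline.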

Read-out in experiment [5]: Monokine induced gamma interferon (MIG), CXCL9 (gene 4283)
In words: BSK_BE3C_MIG: BioMAP Diversity Plus: BE3C Assay for Monokine induced gamma interferon (MIG) Biomarker Activity (AID 2283035).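 For outcome: MIG protein measured by ELISA in BE3C cultures after 24 h of dosing.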 As to conditions: primary human bronchial epithelial cells; actives raise or lower the signal. A digest of the protocol:
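ELISA quantified MIG after 24 h exposure of primary bronchial epithelial cultures, analysed in both directions relative to DMSO. Cytotoxicity tracked in parallel cultures by sulforhodamine B staining.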

Read-out in experiment [6]: Plasminogen activator inhibitor-1 (PAI1), SERPINE1 (gene 5054)
Nature of the experiment: BSK_BE3C_PAI1: BioMAP Diversity Plus: BE3C Assay for Plasminogen activator inhibitor-1 (PAI1) Biomarker Activity (AID 2283037). The settings on record: primary human bronchial epithelial cells; actives raise or lower the signal. The gist of the method: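 ELISA read-out of PAI-1 from human bronchial epithelial primary cells, 24 h post-dosing; bidirectional curve fit vs DMSO baseline, gain or loss of signal scored.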

Read-out in experiment [7]: urokinase plasminogen activator (uPA), PLAU (gene 5328)
In words: BSK_BE3C_uPA: BioMAP Diversity Plus: BE3C Assay for urokinase plasminogen activator (uPA) Biomarker Activity (AID 2283038).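 For outcome: uPA protein level quantified by ELISA in cell cultures; uPA read one day after compound addition.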 As to conditions: primary human bronchial epithelial cells; actives raise or lower the signal. A digest of the protocol:
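Bronchial epithelial cells (human, primary); chemical 24 h; uPA by ELISA; bidirectional fit vs DMSO. SRB (0.1%, after 10% TCA fixation, 560 nm) in parallel cultures for cytotoxicity.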

Read-out in experiment [8]: Urokinase-type plasminogen activator receptor (uPAR), PLAUR (gene 5329)
Nature of the experiment: BSK_BE3C_uPAR: BioMAP Diversity Plus: BE3C Assay for Urokinase-type plasminogen activator receptor (uPAR) Biomarker Activity (AID 2283039).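 For outcome: uPAR protein level measured by ELISA on the cells; cells exposed to compound for one day before measurement.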 The settings on record: primary human bronchial epithelial cells; actives raise or lower the signal. A digest of the protocol:
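ELISA readout of uPAR on human lung primary bronchial epithelial cells, 24 h post-dosing. Bidirectional curve fit relative to DMSO vehicle baseline; gain or loss of signal both scored.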

Read-out in experiment [9]: Interleukin-6 (IL6), IL6 (gene 3569)
In words: BSK_CASM3C_IL6: BioMAP Diversity Plus: CASM3C Assay for Interleukin-6 (IL6) Biomarker Activity for (AID 2283040). The settings on record: primary human coronary artery smooth muscle cells; actives raise or lower the signal.

Read-out in experiment [10]: Transforming growth factor beta 1 (TGFb1), TGFB1 (gene 7040)
Nature of the experiment: BSK_BE3C_TGFb1: BioMAP Diversity Plus: BE3C Assay for Transforming growth factor beta 1 (TGFb1) Biomarker Activity (AID 2283036;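 for outcome: TGF-b1 protein level measured by ELISA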). The settings on record: primary human bronchial epithelial cells; actives raise or lower the signal. The gist of the method:
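Read-out: ELISA for TGF-b1 in primary human bronchial epithelial cultures, 24 h post-dose. Bidirectional curve fitting vs DMSO control; gain or loss of signal both scored.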

Structures are written as SMILES. Where “and” joins values, the source holds several entries; their conditions need not be identical. Identical values can stand only once. More than one record can exist for a structure, and the calls need not agree. Calls of active or inactive are those of the source. Rule for the calls: active = hit-call score of the fitted dose curve at least 0.9, where 1 is the maximum; inactive = score below 0.9.

A word on the AC50: it is the concentration giving half of the maximal activity seen. As to `CC(C)(CO)CO`, the result in [1], in experiment [2], in experiment [3], in [4], in experiment [5] and in experiment [6] was inactive. The result in experiment [7], in experiment [8] and in [9] was inactive. Besides, the values for the AC50 in [4] and in experiment [5] were 5.62 µM (active) and 8.35 µM (active), respectively.
In the case of `C#C[C@]1(O)CC[C@H]2[C@@H]3CCc4cc(O)ccc4[C@H]3CC[C@@]21C`, the outcome in experiment [1], in [2], in experiment [3], in [4], in experiment [5] and in experiment [10] was inactive. In addition, the result in experiment [6], in experiment [7], in [8] and in experiment [9] was inactive.
`C=C(F)C(=O)OC(C(F)(F)F)C(F)(F)F`: the result in [1], in experiment [2], in experiment [3], in experiment [4], in experiment [5] and in [6] was inactive. Further, the outcome in [7], in experiment [8] and in [9] was inactive.
Turning to `CC1(C)[C@H](C=C(Cl)Cl)[C@H]1C(=O)OCc1cccc(Oc2ccccc2)c1`, the result in [1], in [2], in experiment [3], in [4], in [5] and in experiment [10] was inactive. The result in experiment [6], in [7], in experiment [8] and in [9] was inactive.
In the case of `CCCCN(CCO)CCO`, the result in experiment [1], in experiment [2], in experiment [3], in experiment [4], in [5] and in experiment [6] was inactive. In addition, the outcome in [7], in [8] and in experiment [9] was inactive.
Regarding `Nc1ccc(N)c([N+](=O)[O-])c1`, the outcome in [1], in experiment [2], in experiment [3], in experiment [4], in experiment [5] and in experiment [10] was inactive. In addition, the result in [6], in [7], in experiment [8] and in [9] was inactive.
For `c1ccc2c(c1)-c1ccc3ccc4cccc5cc-2c1c3c45`, the result in [1], in experiment [4], in [5], in experiment [10], in [6] and in [7] was inactive. Moreover, the outcome in experiment [8] and in [9] was inactive. Besides, the values for the AC50 in experiment [2] and in [3] were 2.57 µM (active) and 3.53 µM (active), respectively.
Regarding `c1ccc(OCCOc2ccccc2)cc1`, the result in [1], in [2], in experiment [3], in experiment [4], in experiment [5] and in experiment [6] was inactive. For the same compound, the result in [7], in experiment [8] and in experiment [9] was inactive.
For the compound `CCn1cc(C(=O)O)c(=O)c2ccc(C)nc21`, the outcome in experiment [1], in experiment [2], in [3], in experiment [4], in experiment [5] and in experiment [6] was inactive. For the same compound, the outcome in [7], in experiment [8] and in experiment [9] was inactive.
`c1ccc(Sc2ccccc2)cc1`: the outcome in experiment [1], in [5], in experiment [8] and in experiment [9] was inactive. Moreover, the AC50 in experiment [2] is 29.9 µM (active); in [3] it was 31.3 µM (active); in experiment [4], 30.1 µM (active); in experiment [10], 20 µM (active); in [6], 28.1 µM (active); in experiment [7], 25.6 µM (active).
For `CCOC(=O)CCCCCCCCC(=O)OCC`, the result in experiment [1], in experiment [2], in experiment [3], in [4], in experiment [5] and in [10] was inactive. In addition, the result in experiment [6], in experiment [7], in experiment [8] and in experiment [9] was inactive.
Consider `CC(C)Cc1ccc(C(C)C(=O)O)cc1` (stereo unspecified), for which the result in experiment [1], in experiment [2], in [3], in experiment [4], in experiment [5] and in [10] was inactive. In addition, the result in experiment [6], in experiment [7] and in [8] was inactive. For the same compound, the concentration at half-maximal activity (AC50) in experiment [9] was 5.55 µM (active).
As to `C=C(C)C(=O)OCCC(F)(F)C(F)(F)C(F)(F)C(F)(F)C(F)(F)C(F)(F)C(F)(F)C(F)(F)F`, the result in experiment [1], in experiment [2], in experiment [3], in experiment [4], in experiment [5] and in experiment [6] was inactive. The result in [7], in experiment [8] and in experiment [9] was inactive.
Consider `O=S(=O)(O)C(F)(F)C(F)(F)OC(F)(F)C(F)(F)F`, for which the result in experiment [1], in experiment [2], in [3], in experiment [4], in [5] and in experiment [6] was inactive. In addition, the outcome in experiment [7], in experiment [8] and in experiment [9] was inactive.
As for `O=C(O)C(F)(F)C(F)(F)C(F)(F)C(F)(F)C(F)(F)C(F)(F)C(F)(F)C(F)F`, the result in [1], in experiment [3], in experiment [5], in [6], in [7] and in experiment [8] was inactive. Moreover, in [9], the result was inactive. Moreover, the AC50 in experiment [2] was 12.5 µM (active) and 3.23 µM (active); in [4] it was 30 µM (active) and 38.3 µM (active).
In the case of `NC(=O)c1c(Cl)cccc1Cl`, the outcome in experiment [1], in [2], in [3], in experiment [4], in [5] and in [10] was inactive. Further, the result in experiment [6], in experiment [7], in [8] and in experiment [9] was inactive.
As for `CCCO[Si](OCCC)(OCCC)OCCC`, the outcome in experiment [1], in [2], in experiment [3], in experiment [4], in [5] and in experiment [6] was inactive. Moreover, the result in experiment [7], in [8] and in experiment [9] was inactive.
Consider `CC(=O)OCC=C(C)CCC=C(C)CCC=C(C)C`, for which the outcome in [1], in [3], in [5], in experiment [10], in experiment [7] and in [8] was inactive. The result in experiment [9] was inactive. In addition, the results for the AC50 in experiment [2], in [4] and in [6] were 3.97 µM (active), 8.81 µM (active) and 0.016 µM (active), respectively.
For the compound `CC(C)CCCC(C)(C)O`, the outcome in experiment [1], in [2], in [3], in experiment [4], in experiment [5] and in experiment [6] was inactive. Further, the result in experiment [7], in [8] and in experiment [9] was inactive.
In the case of `CC1=CC(C)C(C=O)C(C)C1` (stereo unspecified) (tested in a mixture with another compound), the outcome in experiment [1], in experiment [2], in [3], in experiment [4], in experiment [5] and in experiment [10] was inactive. The result in [6], in experiment [7], in experiment [8] and in experiment [9] was inactive.
As to `O=C(c1ccc(OCCN2CCCCC2)cc1)c1c(-c2ccc(O)cc2)sc2cc(O)ccc12`, in [1], the result was inactive. In addition, the AC50 in [2] was 20.3 µM (active); in [3], 34.5 µM (active); in experiment [4] it was 39.2 µM (active); in experiment [5], 37.2 µM (active); in [10], 31.9 µM (active); in experiment [6], 22.4 µM (active). Further, the AC50 in experiment [7] is 34 µM (active); in [8] it was 31.8 µM (active); in experiment [9] it was 20.1 µM (active).
Regarding `O=C(O)C(F)(F)OC(F)(F)C(F)(F)OC(F)(F)C(F)(F)C(F)(F)C(F)(F)F`, the result in experiment [1], in [3], in experiment [5], in experiment [6], in experiment [7] and in [8] was inactive. In addition, the result in [9] was inactive. For the same compound, the AC50 in experiment [2] was 21.2 µM (active) and 13.3 µM (active); in experiment [4], 46.8 µM (active) and 41.4 µM (active).
In the case of `C=C1CC/C=C(\C)CC[C@@H]2[C@@H]1CC2(C)C`, the half-maximal activity concentration (AC50) in [1] was 29.1 µM (active); in [3], 29.8 µM (active); in [4], 28.6 µM (active). For the same compound, the result in experiment [2], in experiment [5], in [10], in experiment [6], in [7] and in experiment [8] was inactive. In addition, the outcome in experiment [9] was inactive.
